Drawing on PubChem BioAssay AID504329 (Southern Research Specialized Biocontainment Screening …, 2011), this text covers inhibition for 59 compounds.

Each structure is given as a SMILES string. The campaign covered roughly 340,000 compounds. About 1,000 (0.29%) were called active. Rule as the data show it: inconclusive = inhibition above about 27% without an active follow-up result; inactive = below that. A selection follows. Measured potencies and affinities stand elsewhere.

This test in a line: H1N1 influenza NS1A inhibitors, functional cell based assay (AID 504329). The following applies: percent inhibition, at 12.5 µM, active compounds read high.
As to `CCc1ccc(-c2cc(C)no2)cc1S(=O)(=O)Nc1cc(C)on1`, the inhibition (in general, the relative decrease from the control value, in per cent) is 1.29% (inactive).

For `Cc1ccccc1-c1nc(CS(=O)CC(=O)NCCN2CCOCC2)c(C)o1` (centres undefined), the inhibition is -1.58% (inactive).

As to `CC(C)(C)C1=CC(O)(c2ccccc2)C=C(C(C)(C)C)C1=O`, the inhibition was -2.37% (inactive).

For the compound `Nc1ccccc1N=Nc1ccccc1N`, the inhibition was 18.4% (inactive).

Take `COc1cccc(NC(=O)COC(=O)c2ccco2)c1`: the inhibition was 7.2% (inactive).

Take `CCOc1cccc(CNCCCSc2ncccn2)c1`: the inhibition is 1.33% (inactive).

As for `O=C(O)c1cccc2cccc(-c3c4ccc(=O)c(O)c-4oc4c(O)c(O)ccc34)c12`, the inhibition was 13% (inactive).

`O=C1c2ccccc2C(=O)c2c1ccc(O)c2O`: the inhibition was 17.2% (inactive).

With `Cc1ccc(OCCNC(=O)C2CC(=O)N(Cc3ccccc3)C2)cc1` (centres undefined), the inhibition is 4.88% (inactive).

In the case of `CC1CCN(S(=O)(=O)c2ccccc2[N+](=O)[O-])CC1`, the inhibition was 16.9% (inactive).

On to `CC1CCN(CC(O)COc2ccc(-c3ccccc3)cc2)CC1` (centres undefined), for which the inhibition was 19.9% (inactive).

`Cc1nn(-c2cc(N3CCCCC3)ccc2N)c(=O)c2ccccc12`: the inhibition is 2.92% (inactive).

`CN1CCN(c2ccc(N)c(N3CCN(C)CC3)c2)CC1`: the inhibition was 17.9% (inactive).

On to `O=C(C[C@@H]1C/C=C\C[C@@H](Cc2ccc(F)cc2)C(=O)OCCNC1=O)NCCO`, for which the inhibition was 0.47% (inactive).

`O=C1Nc2ccc(Br)cc2C12OCCO2`: the inhibition was -14.6% (inactive).

In the case of `CCOc1ccc(C(=O)NCc2ccc3c(c2)OCO3)cc1OCC`, the inhibition was -1.8% (inactive).

For the compound `O=C(COC(=O)c1ccc[nH]c1=O)NC1CCCCCCC1`, the inhibition is -1.92% (inactive).

On to `FC(F)(F)c1cc(C(F)(F)F)c2ccc(Oc3ccccc3)nc2n1`, for which the inhibition was -1.17% (inactive).

For `N#CC(c1cccc(Cl)c1)c1ccc2c(C(F)(F)F)cc(C(F)(F)F)nc2n1` (centres undefined), the inhibition is 20.9% (inactive).

As to `N#CC(c1ccc(Cl)cc1)c1ccc2c(C(F)(F)F)cc(C(F)(F)F)nc2n1` (centres undefined), the inhibition is 21.3% (inactive).

Consider `Cc1ccc(/C=N/Nc2ccc3c(C(F)(F)F)cc(C(F)(F)F)nc3n2)cc1`, for which the inhibition was -11.1% (inactive).

As to `O=C(C1=C[C@H](c2ccc3c(c2)OCO3)C[C@H](OCCCCO)O1)N1CCOCC1`, the inhibition is -1.7% (inactive).

Regarding `O=C(c1cc2cc(F)ccc2[nH]1)N1CCCC(Nc2ccc(F)cc2)C1` (centres undefined), the inhibition was 9.28% (inactive).

For `CCc1ccc(S(=O)(=O)/N=C2\C=C(NS(=O)(=O)c3ccccc3)C(=O)c3ccccc32)cc1`, the inhibition is 11.2% (inactive).

For `CCc1ccc(S(=O)(=O)/N=C2\C=C(Nc3ccc(C(=O)O)cc3)C(=O)c3ccccc32)cc1`, the inhibition was 25.1% (inactive).

As to `CC(C)(C)c1ccc(S(=O)(=O)/N=C2\C=C(NS(=O)(=O)c3ccccc3)C(=O)c3ccccc32)cc1`, the inhibition was 11.3% (inactive).

Take `CC(C)c1ccc(S(=O)(=O)/N=C2\C=C(NS(=O)(=O)c3ccccc3)C(=O)c3ccccc32)cc1`: the inhibition is 14.3% (inactive).

With `Cc1ccc(S(=O)(=O)Nc2c(NC3CCCCC3)c3ccccc3oc2=O)c(C)c1`, the inhibition was 0.02% (inactive).

`Cc1ccn(CCC(=O)N2CCCC(CCC(=O)N3CCN(c4ccccn4)CC3)C2)n1` (centres undefined): the inhibition was -2.86% (inactive).

In the case of `Cc1cc(C)c(NC(=O)CNC(=O)COC(=O)CNC(=O)c2ccc(Cl)cc2Cl)c(C)c1`, the inhibition was -0.98% (inactive).

As for `CCOC(=O)N1CCC(NS(=O)(=O)c2cc(Br)cc3c2N(C(=O)CC)CC3)CC1`, the inhibition is 7.36% (inactive).

Consider `Cc1ccccc1Nc1c(-c2ccccn2)nc2c(C)cccn12`, for which the inhibition is -0.06% (inactive).

`Cc1cccc(C)c1Nc1c(-c2ccccn2)nc2ccccn12`: the inhibition is 29.7% (inactive).

For `Cc1ccn2c(Nc3ccccc3)c(-c3ccccn3)nc2c1`, the inhibition was -0.92% (inactive).

On to `Cc1ccc(Nc2c(-c3ccccn3)nc3cc(C)ccn23)cc1`, for which the inhibition was 53% (inactive).

In the case of `CCOC(=O)CN(C(=O)c1snc(C(N)=O)c1N)C(C(=O)NC1CCCCC1)c1ccc(F)cc1` (centres undefined), the inhibition is 1.16% (inactive).

With `COc1ccc(C(=O)N/C(=C\c2cn(C)c3ccccc23)C(=O)NCCCn2ccnc2)cc1OC`, the inhibition was 4.02% (inactive).

For `O=C(NCCc1ccc(Cl)cc1)C(=O)c1c[nH]c2ccccc12`, the inhibition was -31.4% (inactive).

`O=C(Nc1ccc(N2CCOCC2)cc1)C1CCCCN1S(=O)(=O)c1ccccc1` (centres undefined): the inhibition was -25.6% (inactive).

Regarding `c1ccc(CN2CCNCC2)nc1`, the inhibition is 2.99% (inactive).

Take `c1cc(CNCCN2CCNCC2)ccn1`: the inhibition was -2.65% (inactive).

`CN(CCCNC(=O)CCC(=O)N1CCOc2ccc(Cl)cc21)Cc1ccccc1`: the inhibition was 3.8% (inactive).

As to `O=C(CN1C(=O)NC2(CCc3ccccc32)C1=O)c1cccs1` (centres undefined), the inhibition is -5.04% (inactive).

Turning to `COc1ccccc1/C=N/Nc1nc(C)cc(C)n1`, the inhibition was -18.3% (inactive).

For `COc1ccc(Cc2nnc(SC)[nH]c2=O)cc1OC`, the inhibition was -0.91% (inactive).

Take `COc1ccc(Cc2nccc3cc(OC)c(OC)cc23)cc1OC`: the inhibition was 0.89% (inactive).

For the compound `COc1ccc(/C=N/Nc2nnc(Cc3ccc(OC)c(OC)c3)c(=O)[nH]2)cc1OC`, the inhibition was -2.26% (inactive).

For `CCc1ccc2[nH]c3nc(N/N=C/c4ccc(O)cc4O)nnc3c2c1`, the inhibition was 1.89% (inactive).

As for `COc1ccc(Cc2nc3ccccc3n2CC(=O)N/N=C/c2ccc(C)cc2O)cc1OC`, the inhibition is 1.09% (inactive).

`COc1ccc(CCN=Cc2ccccc2O)cc1OC`: the inhibition is -18.6% (inactive).

On to `COc1ccc(/C=N/Nc2nnc(Cc3ccc(OC)c(OC)c3)c(=O)[nH]2)cc1`, for which the inhibition is 12.1% (inactive).

Consider `COc1ccc(NC2c3ccccc3C(=O)N2c2ccccn2)cc1Cl` (centres undefined), for which the inhibition was 25% (inactive).

Regarding `Cn1c(=O)c(=O)n(C)c2cc(S(=O)(=O)NCc3ccc(Cl)cc3)ccc21`, the inhibition was -12% (inactive).

As to `O=C(CSc1ccccc1)NNC(=O)c1ccncc1`, the inhibition was -1.89% (inactive).

`CC(C)CC(=O)Nc1nnc(S(=O)(=O)Nc2ccccc2)s1`: the inhibition is 0.61% (inactive).

`CCCCn1c(=O)[nH]c(=O)c2c1nc(-c1ccccc1OC(F)F)n2C`: the inhibition was -2.54% (inactive).

With `Cc1ccc(NCC(=O)N/N=C/c2cccn2C)cc1`, the inhibition was 1.43% (inactive).

Consider `Cc1cc(N2CCN(CC(O)C(F)(F)F)CC2)c2ccccc2n1` (centres undefined), for which the inhibition was 15.7% (inactive).

For `CCC(CO)Oc1cc(NCc2cccc(C(F)(F)F)c2)c2ncn(C(C)C)c2c1` (centres undefined), the inhibition is -6.24% (inactive).
